Assay results as given in PubChem BioAssay AID1159580 (chemical genetic matrix, 2015).
“And” between values parts separate entries of the source, which are not always exact repeats. Identical values can stand only once. In all, about 5,500 compounds went through this assay and about 2,000 (36%) were called active. About 18% were inconclusive and are not listed. The list shows a part of the results. Unmarked numbers belong to inactive results. Cut-off read from the data, not from the text of the source: active = normalized growth mostly below about 0.91 (no sharp cut-off); inconclusive = no clear call, values can overlap the other calls; inactive = mostly above about 0.92.

Experiment: chemical genetic growth profiling, strain panel (AID 1159580);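 note: tested at 20 µM; growth read once vehicle control cultures reached saturation at 30 °C; 1 = growth at the plate median or of vehicle wells; lower values mean less growth of the strain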
Settings: S. cerevisiae deletion strains, growth OD
[1] = locus YDR150W, strain NUM1, hits give low values
[2] = locus YMR263W, strain SAP30, hits give low values
[3] = locus YMR307W, strain GAS1, hits give low values
[4] = locus YPL055C, strain LGE1, hits give low values
[5] = locus YBR021W, strain FUR4, hits give low values
[6] = locus YBR229C, strain ROT2, hits give low values
[7] = locus YCL029C, strain bik1, hits give low values
[8] = locus YDL035C, strain GPR1, hits give low values
[9] = locus YDL074C, strain BRE1, hits give low values
[10] = locus YDL101C, strain DUN1, hits give low values
[11] = locus YDL185W, strain tfp1, hits give low values
[12] = locus YDL192W, strain arf1, hits give low values
[13] = locus YDR101C, strain arx1, hits give low values
[14] = locus YDR162C, strain NBP2, hits give low values
[15] = locus YDR318W, strain mcm21, hits give low values
[16] = locus YDR388W, hits give low values
[17] = locus YDR502C, strain sam2, hits give low values
[18] = locus YEL061C, strain CIN8, hits give low values
[19] = locus YER110C, hits give low values
[20] = locus YER155C, strain BEM2, hits give low values
[21] = locus YER167W, strain BCK2, hits give low values
[22] = locus YGL078C, strain dbp3, hits give low values
[23] = locus YGL086W, strain mad1, hits give low values
[24] = locus YGL248W, strain PDE1, hits give low values
[25] = locus YGR135W, strain pre9, hits give low values
[26] = locus YGR252W, strain gcn5, hits give low values
[27] = locus YHR030C, strain SLT2, hits give low values
[28] = locus YHR079C, strain IRE1 (second series), hits give low values
[29] = locus YHR094C, strain hxt1, hits give low values
[30] = locus YHR129C, strain ARP1, hits give low values
[31] = locus YHR200W, strain rpn10, hits give low values
[32] = locus YIL066C, strain RNR3, hits give low values
[33] = locus YIL073C, strain SPO22, hits give low values
[34] = locus YIL125W, strain kgd1, hits give low values
[35] = locus YIR030C, strain dcg1, hits give low values
[36] = locus YJL095W, strain BCK1, hits give low values
[37] = locus YJL134W, strain LCB3, hits give low values
[38] = locus YJL168C, strain set2, hits give low values
[39] = locus YJL187C, strain SWE1 (second series), hits give low values
[40] = locus YJR043C, strain POL32, hits give low values
[41] = locus YKL009W, strain mrt4, hits give low values
[42] = locus YKL068W, hits give low values
[43] = locus YKL085W, strain MDH1 (second series), hits give low values
[44] = locus YKL085W, strain MDH1, hits give low values
[45] = locus YKL190W, strain CNB1, hits give low values
[46] = locus YKR001C, strain vps1, hits give low values
[47] = locus YLR039C, strain RIC1, hits give low values
[48] = locus YLR058C, strain SHM2, hits give low values
[49] = locus YLR102C, strain apc9, hits give low values
[50] = locus YLR262C, strain YPT6, hits give low values
[51] = locus YLR268W, strain sec22, hits give low values
[52] = locus YLR330W, strain CHS5, hits give low values
[53] = locus YLR342W, strain FKS1 (second series), hits give low values
[54] = locus YLR371W, strain rom2, hits give low values
[55] = locus YLR418C, strain cdc73, hits give low values
[56] = locus YML016C, strain PPZ1, hits give low values
[57] = locus YML032C, strain rad52, hits give low values
[58] = locus YML124C, strain tub3, hits give low values
[59] = locus YMR078C, strain ctf18, hits give low values
[60] = locus YMR223W, strain ubp8, hits give low values
[61] = locus YNL067W, strain RPL9B, hits give low values
[62] = locus YNL233W, strain BNI4, hits give low values
[63] = locus YNL250W, strain rad50, hits give low values
[64] = locus YNL271C, strain bni1, hits give low values
[65] = locus YNL298W, strain CLA4, hits give low values
[66] = locus YNL307C, strain MCK1, hits give low values
[67] = locus YNR052C, strain pop2, hits give low values
[68] = locus YOL147C, strain pex11, hits give low values
[69] = locus YOR061W, strain CKA2, hits give low values
[70] = locus YOR069W, strain VPS5, hits give low values
[71] = locus YOR136W, strain idh2, hits give low values
[72] = locus YOR144C, strain elg1, hits give low values
[73] = locus YOR184W, strain ser1, hits give low values
[74] = locus YOR316C, strain cot1, hits give low values
[75] = locus YPR119W, strain clb2, hits give low values
[76] = locus YPR141C, strain kar3, hits give low values
[77] = locus YPR163C, strain tif3, hits give low values
[78] = locus YPR167C, strain met16, hits give low values
[79] = strain wtn01, hits give low values

O=c1cc(O)cc(/C=C/c2ccc(O)c(O)c2)o1
normalized growth (locus YAL013W, strain DEP1, hits give low values): 0.981
normalized growth (locus YAL040C, strain CLN3, hits give low values): 0.986
normalized growth (locus YCL061C, strain MRC1 (second series), hits give low values): 0.988
normalized growth [1]: 0.978
normalized growth (locus YDR363W, strain ESC2, hits give low values): 0.995
normalized growth (locus YER002W, strain NOP16, hits give low values): 0.999
normalized growth (locus YGR078C, strain PAC10, hits give low values): 0.985
normalized growth (locus YGR229C, strain SMI1, hits give low values): 0.966
normalized growth (locus YJR075W, strain HOC1, hits give low values): 0.988
normalized growth [2]: 1
normalized growth [3]: 1.01
normalized growth (locus YNL175C, strain NOP13, hits give low values): 0.988
normalized growth (locus YNL197C, strain WHI3, hits give low values): 0.986
normalized growth (locus YNL224C, strain SQS1, hits give low values): 1.02
normalized growth (locus YOR083W, strain WHI5 (second series), hits give low values): 0.975
normalized growth [4]: 0.978

C/C=C/c1ccc(OC)cc1
normalized growth [5]: 0.987
normalized growth [6]: 1.01
normalized growth [7]: 1.02
normalized growth [8]: 1.01
normalized growth [9]: 1.03
normalized growth [10]: 1.03
normalized growth [11]: 1.01
normalized growth [12]: 1.01
normalized growth [13]: 1.02
normalized growth [14]: 1.02
normalized growth [15]: 1
normalized growth [16]: 1
normalized growth [17]: 0.998
normalized growth [18]: 1.01
normalized growth [19]: 1.02
normalized growth [20]: 1.01
normalized growth [21]: 1
normalized growth [22]: 0.999
normalized growth [23]: 1.02
normalized growth [24]: 1.01
normalized growth [25]: 1
normalized growth [26]: 1.01
normalized growth [27]: 1.01 and 0.942
normalized growth [28]: 1.01
normalized growth (locus YHR079C, strain IRE1, hits give low values): 0.948
normalized growth [29]: 1.01
normalized growth [30]: 1.01
normalized growth [31]: 1.01
normalized growth [32]: 1.01
normalized growth [33]: 1.03
normalized growth [34]: 1.01
normalized growth [35]: 1.02
normalized growth [36]: 1.03 and 0.941
normalized growth [37]: 1.01
normalized growth [38]: 1.01
normalized growth [39]: 1.03
normalized growth [40]: 1.01
normalized growth (locus YJR066W, strain TOR1, hits give low values): 0.902
normalized growth [41]: 1.02
normalized growth [42]: 1
normalized growth [43]: 1.01
normalized growth [44]: 1.01
normalized growth [45]: 1.01
normalized growth [46]: 0.998
normalized growth [47]: 1.03
normalized growth [48]: 1.01
normalized growth [49]: 1.01
normalized growth (locus YLR113W, strain HOG1, hits give low values): 0.91
normalized growth [50]: 1.05
normalized growth [51]: 1.03
normalized growth [52]: 1.01
normalized growth [53]: 0.986
normalized growth [54]: 1.02
normalized growth [55]: 0.989
normalized growth [56]: 1.01
normalized growth [57]: 0.99
normalized growth [58]: 1.01
normalized growth [59]: 1.01
normalized growth [60]: 1.01
normalized growth [3]: 0.968
normalized growth [61]: 1.03
normalized growth (locus YNL183C, strain NPR1, hits give low values): 0.904
normalized growth [62]: 1.02
normalized growth [63]: 1.02
normalized growth [64]: 1
normalized growth [65]: 0.988
normalized growth [66]: 1
normalized growth [67]: 1.01
normalized growth (locus YOL012C, strain htz1): 0.756
normalized growth [68]: 1.01
normalized growth [69]: 1.01
normalized growth [70]: 1.01
normalized growth [71]: 1.01
normalized growth [72]: 1
normalized growth [73]: 1.01
normalized growth (locus YOR231W, strain MKK1, hits give low values): 0.953
normalized growth [74]: 1
normalized growth [4]: 1.03
normalized growth (locus YPL256C, strain CLN2, hits give low values): 0.927
normalized growth [75]: 1.01
normalized growth [76]: 1.01
normalized growth [77]: 1
normalized growth [78]: 1.01
normalized growth [79]: 1.01

COc1cc(O)cc(/C=C/c2ccccc2)c1
normalized growth [5]: 0.833 (active)
normalized growth [6]: 0.97
normalized growth [7]: 0.9 (active)
normalized growth [8]: 0.665 (active)
normalized growth [9]: 0.61 (active)
normalized growth [10]: 0.835 (active)
normalized growth (locus YDL134C, strain PPH21, hits give low values): 0.697 (active)
normalized growth [11]: 0.881 (active)
normalized growth [12]: 0.692 (active)
normalized growth [13]: 0.858 (active)
normalized growth [1]: 0.954
normalized growth [14]: 0.618 (active)
normalized growth [15]: 0.805 (active)
normalized growth [16]: 0.966
normalized growth [17]: 0.748 (active)
normalized growth [18]: 0.856 (active)
normalized growth [19]: 0.866 (active)
normalized growth [20]: 0.753 (active)
normalized growth [21]: 0.94
normalized growth [22]: 0.765 (active)
normalized growth [23]: 0.803 (active)
normalized growth [24]: 0.748 (active)
normalized growth [25]: 0.713 (active)
normalized growth [26]: 0.519 (active)
normalized growth [27]: 0.795 (active)
normalized growth [28]: 0.89 (active)
normalized growth [29]: 0.946
normalized growth [30]: 0.768 (active)
normalized growth [31]: 0.907 (active)
normalized growth [32]: 0.859 (active)
normalized growth [33]: 0.809
normalized growth [34]: 0.94
normalized growth [35]: 0.907 (active)
normalized growth [36]: 0.46 (active)
normalized growth [37]: 0.976
normalized growth [38]: 0.954
normalized growth [39]: 0.721 (active)
normalized growth [40]: 0.85 (active)
normalized growth [41]: 0.742 (active)
normalized growth [42]: 0.954
normalized growth [43]: 0.913 (active)
normalized growth [44]: 0.913 (active)
normalized growth [45]: 0.839 (active)
normalized growth [46]: 0.425 (active)
normalized growth [47]: 0.507 (active)
normalized growth [48]: 0.784 (active)
normalized growth [49]: 0.942
normalized growth [50]: 0.381 (active)
normalized growth [51]: 0.909
normalized growth [52]: 0.715 (active)
normalized growth [53]: 0.601 (active)
normalized growth [54]: 0.949
normalized growth [55]: 0.456 (active)
normalized growth [56]: 0.924
normalized growth [57]: 0.795 (active)
normalized growth [58]: 0.914 (active)
normalized growth [59]: 0.938
normalized growth [60]: 0.805 (active)
normalized growth [2]: 0.768 (active)
normalized growth [3]: 0.59 (active)
normalized growth [61]: 0.721 (active)
normalized growth [62]: 0.67 (active)
normalized growth [63]: 0.887 (active)
normalized growth [64]: 0.855 (active)
normalized growth [65]: 0.802 (active)
normalized growth [66]: 0.513 (active)
normalized growth [67]: 0.855 (active)
normalized growth (locus YOL012C, strain htz1): 1.06
normalized growth [68]: 0.824 (active)
normalized growth [69]: 0.885 (active)
normalized growth [70]: 0.807 (active)
normalized growth [71]: 0.899 (active)
normalized growth [72]: 0.918 (active)
normalized growth [73]: 0.666 (active)
normalized growth [74]: 0.949
normalized growth [75]: 0.924 (active)
normalized growth [76]: 0.95
normalized growth [77]: 0.682 (active)
normalized growth [78]: 0.809 (active)
normalized growth [79]: 0.789 (active)
